Source: PubChem BioAssay (NCATS)
Results filed as inconclusive are left out. Calls of active or inactive are those of the source. Unless noted, calls come from the whole dose curve; as a rule, active = well fitted curve in either direction with a large enough effect (not every such curve was filed as active); inconclusive = small, poorly fitted or top-dose-only effect, or another doubt; inactive = flat fitted curve, though single readings scatter.

Tests used:
[1] = target: Lysosomal acid glucosylceramidase (Homo sapiens) (UniProt P04062); test: Glucocerebrosidase-p2 (AID 348; in the data active = potency below about 10 µM; note: potency is the fitted concentration of half-maximal effect); conditions: purified GBA, blue fluorogenic substrate, 40 min
Chain of Lysosomal acid glucosylceramidase (Homo sapiens) (P04062 whole entry, looked up): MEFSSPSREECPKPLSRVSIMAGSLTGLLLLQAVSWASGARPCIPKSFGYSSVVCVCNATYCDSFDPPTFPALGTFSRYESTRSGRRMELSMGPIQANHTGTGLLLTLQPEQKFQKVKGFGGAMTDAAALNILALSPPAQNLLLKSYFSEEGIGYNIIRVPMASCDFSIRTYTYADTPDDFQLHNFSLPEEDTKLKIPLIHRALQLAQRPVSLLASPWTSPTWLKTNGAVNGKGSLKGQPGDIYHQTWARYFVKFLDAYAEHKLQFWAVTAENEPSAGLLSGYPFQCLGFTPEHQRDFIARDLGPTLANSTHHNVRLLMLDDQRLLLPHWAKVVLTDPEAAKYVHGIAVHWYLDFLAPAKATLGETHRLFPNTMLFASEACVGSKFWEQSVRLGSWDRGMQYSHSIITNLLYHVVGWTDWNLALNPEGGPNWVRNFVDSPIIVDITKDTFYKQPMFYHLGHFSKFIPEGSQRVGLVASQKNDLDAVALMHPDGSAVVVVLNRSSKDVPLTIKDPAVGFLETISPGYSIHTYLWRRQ
In short: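 Normal human glucocerebrosidase (0.2 nM) with blue fluorogenic substrate (80 uM final) in citrate/phosphate pH 5.9 with 10mM sodium taurocholate, 0.01% tween-20; 40 min RT, NaOH/glycine stop; fluorescence Ex 365/Em 440; AC50 from a titration from 0.6 nM upwards.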

[2] = AP1 Signaling Pathway (AID 357); conditions: ME-180 AP-1-bla reporter, EGF-induced, beta-lactamase ratio, 5 h; at 7.69 µM (top of the series) unless noted;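 note: ME-180 reporter cells stimulated with EGF at its EC50 level; % is set by controls: 0 for no effect and ±100 for the full control effect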
In short: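 Titration-series screen for positive or negative modulators of EC50 EGF-induced signaling in ME-180 cells carrying an AP-1-driven beta-lactamase reporter. After 5 hours at 37 degrees Celsius, CCF4 460nm/530nm emission ratio gave %Activity; AC50 values derived.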

[3] = NFAT Signaling Pathway (AID 444); conditions: Jurkat NFAT-bla M1, carbachol, beta-lactamase ratio, 5 h; at 7.69 µM (top of the series) unless noted;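 note: carbachol stimulus at about its EC50 of 1 µM final; % is set by controls: 0 for no effect and ±100 for the full control effect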
In short: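 Jurkat cells carrying an NFAT-driven β-lactamase reporter and co-transfected muscarinic M1 receptor were treated with compound plus carbachol (1 uM final, an EC50 level) for 5 h at 37 °C. CCF4 loading followed for 1 h at RT; 460/530 nm ratio gave %activity.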

[4] = Stat Signaling Pathway (AID 446); conditions: ME-180 SIE beta-lactamase reporter, IL-6 stimulated, 5 h; at 7.69 µM (top of the series) unless noted;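 note: ME-180 cervical cancer cells given 40 pM IL-6 alongside compound; SIE-controlled beta-lactamase reporter measured as 460/530 nm FRET emission ratio; % is set by controls: 0 for no effect and ±100 for the full control effect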
In short: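 Normalization used AC90 stimulation (300 pM IL-6) and AC90 inhibition (125 nM pan-JAK inhibitor at 40 pM IL-6). The underlying signal is SIE-driven beta-lactamase in ME-180 cells after 5 h IL-6 exposure with compound.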

[5] = target: Glucocorticoid receptor (Homo sapiens) (UniProt P04150); test: GR-GFP Redistribution (AID 450;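 active = compounds whose dose series gives a full or clear partial fitted curve of increased nuclear translocation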; note: potency is the fitted concentration of half-maximal effect); conditions: U2OS GR-GFP nuclear translocation, laser cytometry, 2 h
Chain of Glucocorticoid receptor (Homo sapiens) (P04150 whole entry, looked up, the tested form may be a part): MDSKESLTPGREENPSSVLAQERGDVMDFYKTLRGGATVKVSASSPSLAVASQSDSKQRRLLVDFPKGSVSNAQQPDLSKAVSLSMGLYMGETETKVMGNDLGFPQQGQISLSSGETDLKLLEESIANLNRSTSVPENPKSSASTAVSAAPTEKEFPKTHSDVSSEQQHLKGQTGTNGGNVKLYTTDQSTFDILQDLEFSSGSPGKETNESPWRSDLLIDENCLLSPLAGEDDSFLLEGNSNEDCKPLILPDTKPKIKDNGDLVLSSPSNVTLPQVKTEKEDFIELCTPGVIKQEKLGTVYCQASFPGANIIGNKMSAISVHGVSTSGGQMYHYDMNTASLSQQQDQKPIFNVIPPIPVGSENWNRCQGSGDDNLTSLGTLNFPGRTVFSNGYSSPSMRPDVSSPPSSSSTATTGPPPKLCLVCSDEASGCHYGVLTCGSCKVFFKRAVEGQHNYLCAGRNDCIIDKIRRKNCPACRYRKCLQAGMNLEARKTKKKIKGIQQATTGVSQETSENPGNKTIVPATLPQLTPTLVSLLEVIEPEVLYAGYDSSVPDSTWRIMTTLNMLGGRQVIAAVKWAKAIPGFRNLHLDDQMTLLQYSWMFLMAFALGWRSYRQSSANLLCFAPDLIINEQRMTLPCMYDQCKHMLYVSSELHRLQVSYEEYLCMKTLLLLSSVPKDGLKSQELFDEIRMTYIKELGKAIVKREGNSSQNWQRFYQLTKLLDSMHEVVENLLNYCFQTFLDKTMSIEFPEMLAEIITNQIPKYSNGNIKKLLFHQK

[6] = target: Glucocorticoid receptor (Homo sapiens) (UniProt P04150); test: GR-EFC Redistribution (AID 451; calls by dose curve; note: potency is the fitted concentration of half-maximal effect); conditions: CHO-K1 GR-EFC translocation, beta-gal luminescence, 2 h
In short: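 CHO-K1 cells stably expressing nuclear-localized β-gal enzyme acceptor and GR fused C-terminally to the enzyme donor fragment; ligand-driven nuclear translocation restores β-gal by complementation. Compounds titrated up to 46 uM final, 2 h at 37 °C; luminescence read.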

[7] = target: 3',5'-cyclic-AMP phosphodiesterase 4B (Homo sapiens) (UniProt Q07343); test: qHTS Assay for Inhibitors of PDE-IV (AID 607; active = well fitted activation curve with a large enough effect in the main read-out, with a control signal flat, not every such curve was filed as active; note: % of control where 0% means no effect); conditions: HEK293 ACTOne CNG channel cells, membrane potential fluorescence; series mostly up to 22.9 µM
Chain of 3',5'-cyclic-AMP phosphodiesterase 4B (Homo sapiens) (Q07343 whole entry, looked up): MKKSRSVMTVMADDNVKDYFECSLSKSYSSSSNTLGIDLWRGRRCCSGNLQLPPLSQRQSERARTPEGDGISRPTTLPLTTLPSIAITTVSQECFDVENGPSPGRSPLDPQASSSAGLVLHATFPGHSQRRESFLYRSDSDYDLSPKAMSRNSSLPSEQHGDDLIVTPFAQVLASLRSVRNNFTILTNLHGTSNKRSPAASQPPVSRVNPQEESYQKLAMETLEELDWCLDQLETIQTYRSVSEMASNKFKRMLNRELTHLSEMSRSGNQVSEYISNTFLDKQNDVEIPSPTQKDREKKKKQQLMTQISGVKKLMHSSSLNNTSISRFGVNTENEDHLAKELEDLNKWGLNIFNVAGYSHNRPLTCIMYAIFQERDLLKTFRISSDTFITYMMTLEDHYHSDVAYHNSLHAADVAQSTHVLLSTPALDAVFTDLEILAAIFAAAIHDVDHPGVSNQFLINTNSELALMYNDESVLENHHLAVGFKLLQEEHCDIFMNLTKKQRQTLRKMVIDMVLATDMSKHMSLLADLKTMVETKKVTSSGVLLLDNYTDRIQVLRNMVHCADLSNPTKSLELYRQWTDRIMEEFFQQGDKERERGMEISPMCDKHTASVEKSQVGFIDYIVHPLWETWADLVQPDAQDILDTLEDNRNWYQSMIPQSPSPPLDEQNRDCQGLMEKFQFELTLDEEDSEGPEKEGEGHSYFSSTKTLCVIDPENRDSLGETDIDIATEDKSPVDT
In short: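 HEK293 ACTOne cells with CNG channel (1000/well), endogenous PDE4; membrane potential dye, compounds up to 22.9 uM final. Fluorescence Ex 535/Em 590; RO 20-1724 (100 uM final) as reference.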

[8] = target: Cytochrome P450 3A4 (Homo sapiens) (UniProt P08684); test: qHTS Assay for Inhibitors and Substrates of Cytochrome P450 3A4 (AID 884; active = well fitted curve in the direction sought with a large enough effect; an effect the other way counts as inactive or inconclusive; note: % is set by controls: 0 for no effect and ±100 for the full control effect; nearly all actives have a fitted effect of over 50% in size); conditions: recombinant CYP3A4, Luciferin-PPXE luminescence; series mostly up to 57.1 µM
Chain of Cytochrome P450 3A4 (Homo sapiens) (P08684 whole entry, looked up): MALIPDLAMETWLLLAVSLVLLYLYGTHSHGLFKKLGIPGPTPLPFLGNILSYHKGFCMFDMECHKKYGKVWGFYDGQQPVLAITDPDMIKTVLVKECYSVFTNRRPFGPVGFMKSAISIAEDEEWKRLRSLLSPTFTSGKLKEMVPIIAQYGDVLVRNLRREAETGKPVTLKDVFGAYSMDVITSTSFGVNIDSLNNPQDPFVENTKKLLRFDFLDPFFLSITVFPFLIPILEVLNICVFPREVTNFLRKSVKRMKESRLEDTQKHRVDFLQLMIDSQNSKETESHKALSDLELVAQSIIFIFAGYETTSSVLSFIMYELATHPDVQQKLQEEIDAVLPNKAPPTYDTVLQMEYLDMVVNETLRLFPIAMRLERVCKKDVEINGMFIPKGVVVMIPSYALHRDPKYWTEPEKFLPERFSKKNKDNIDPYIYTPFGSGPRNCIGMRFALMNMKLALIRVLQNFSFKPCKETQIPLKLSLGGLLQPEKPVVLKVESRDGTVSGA
In short: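 Luminescent readout of luciferin produced by CYP3A4 (20 nM) dealkylation of Luciferin-PPXE, 25 uM (its KM). NADPH-driven reaction ran 60 min at RT after 10 min compound preincubation; data scaled to 57 uM ketoconazole as 100% inhibition.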

[9] = qHTS Assay for Identification of Small Molecule Agonists for Hypoxia Response Element Signaling Pathway (AID 914; active = well fitted activation curve with a large enough effect in the signal ratio, with a control signal flat, not every such curve was filed as active; the % refers to the signal ratio; note: % of control where 0% means no effect); conditions: ME-180 (cervical carcinoma) HRE-bla reporter, beta-lactamase ratio, CoCl2, 17 h; activation: hits give high values
In short: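 Read-out: CCF4 FRET ratio of 460nm to 530nm emission (excitation 405nm) after 2.5 hours at room temperature, taken from HRE-bla ME-180 cells that had been exposed to compound and EC50 CoCl2 for 17 hours.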

[10] = target: Mitogen-activated protein kinase 10 (Mus musculus) (UniProt Q61831); test: JNK3 AlphaScreen Assay (AID 530); conditions: JNK3 lysate, c-Jun phosphorylation; series mostly up to 11.4 µM;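 note: kinase came from lysate of stimulated human HepG2 cells; signal reports phosphorylation of biotinylated GST-cJun 1-79 at Ser73 with 10 µM ATP; % is set by controls: 0 for no effect and ±100 for the full control effect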
In short: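 Phosphorylation of biotinylated GST-cJun(1-79) at Ser73 is measured by AlphaScreen proximity luminescence. Enzyme is JNK3 in HepG2 lysates activated with interleukin-1beta and tumor necrosis factor alpha; ATP is 10 uM final.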

[11] = target: Cytochrome P450 2C9 (Homo sapiens) (UniProt P11712); test: qHTS Assay for Inhibitors and Substrates of Cytochrome P450 2C9 (AID 883; active = well fitted curve in the direction sought with a large enough effect; an effect the other way counts as inactive or inconclusive; note: % is set by controls: 0 for no effect and ±100 for the full control effect; nearly all actives have a fitted effect of over 60% in size); conditions: recombinant CYP2C9, luciferin-H luminescence, 60 min; series mostly up to 11.4 µM
Chain of Cytochrome P450 2C9 (Homo sapiens) (P11712 whole entry, looked up): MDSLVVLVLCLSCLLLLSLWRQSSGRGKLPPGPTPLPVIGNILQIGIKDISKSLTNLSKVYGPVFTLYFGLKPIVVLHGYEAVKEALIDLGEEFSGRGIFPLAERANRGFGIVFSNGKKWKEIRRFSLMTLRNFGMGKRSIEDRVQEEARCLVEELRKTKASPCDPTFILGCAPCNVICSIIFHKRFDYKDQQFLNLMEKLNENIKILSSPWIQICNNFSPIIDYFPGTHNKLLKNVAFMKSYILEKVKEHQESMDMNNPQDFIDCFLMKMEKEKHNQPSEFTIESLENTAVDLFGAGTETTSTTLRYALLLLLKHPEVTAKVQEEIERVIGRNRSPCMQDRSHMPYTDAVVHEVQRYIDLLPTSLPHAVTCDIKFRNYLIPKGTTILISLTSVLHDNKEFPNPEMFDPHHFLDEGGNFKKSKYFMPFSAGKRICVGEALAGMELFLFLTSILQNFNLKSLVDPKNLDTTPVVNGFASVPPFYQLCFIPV
In short: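 Human CYP2C9 (10nM) hydroxylated Luciferin-H (100uM, at its KM) to luciferin in 25mM KPO4. Compound was preincubated 10 min at 37C, then NADPH regeneration started a 60 min reaction at 37C. Luminescence was read after detection reagent, normalized to 57uM sulphaphenazole.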

[12] = target: Cytochrome P450 2D6 (Homo sapiens) (UniProt P10635); test: qHTS Assay for Inhibitors and Substrates of Cytochrome P450 2D6 (AID 891; active = well fitted curve in the direction sought with a large enough effect; an effect the other way counts as inactive or inconclusive;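 note: luciferin methyl ether substrate demethylated by CYP2D6 with NADPH regeneration; % is set by controls: 0 for no effect and ±100 for the full control effect; nearly all actives have a fitted effect of over 60% in size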); conditions: recombinant CYP2D6, luciferin-ME EGE luminescence; series mostly up to 11.4 µM
Chain of Cytochrome P450 2D6 (Homo sapiens) (P10635 whole entry, looked up): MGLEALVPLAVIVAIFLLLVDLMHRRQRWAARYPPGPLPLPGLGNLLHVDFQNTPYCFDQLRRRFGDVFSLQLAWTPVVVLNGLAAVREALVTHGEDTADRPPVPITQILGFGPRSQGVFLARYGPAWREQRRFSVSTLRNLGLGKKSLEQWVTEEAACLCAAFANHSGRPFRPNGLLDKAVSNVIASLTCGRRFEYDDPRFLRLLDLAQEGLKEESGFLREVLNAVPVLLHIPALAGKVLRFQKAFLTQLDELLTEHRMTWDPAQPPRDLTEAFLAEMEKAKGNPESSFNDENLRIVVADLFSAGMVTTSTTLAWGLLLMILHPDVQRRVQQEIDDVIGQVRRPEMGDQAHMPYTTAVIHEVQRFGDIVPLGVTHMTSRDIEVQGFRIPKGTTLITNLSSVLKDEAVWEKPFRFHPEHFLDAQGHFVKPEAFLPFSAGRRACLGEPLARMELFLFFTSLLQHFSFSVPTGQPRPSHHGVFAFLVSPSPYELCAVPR
In short: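 Luminescent read-out of luciferin formed by 5 nM human CYP2D6 demethylating 30 uM Luciferin-ME EGE (Km level) over 60 min at room temperature after NADPH regeneration addition. Data normalized to full inhibition by 1.43 uM quinidine.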

[13] = target: Cytochrome P450 2C19 (Homo sapiens) (UniProt P33261); test: qHTS Assay for Inhibitors and Substrates of Cytochrome P450 2C19 (AID 899; active = well fitted curve in the direction sought with a large enough effect; an effect the other way counts as inactive or inconclusive; note: % is set by controls: 0 for no effect and ±100 for the full control effect; nearly all actives have a fitted effect of over 60% in size); conditions: recombinant CYP2C19, luciferin-H EGE luminescence; series mostly up to 11.4 µM
Chain of Cytochrome P450 2C19 (Homo sapiens) (P33261 whole entry, looked up): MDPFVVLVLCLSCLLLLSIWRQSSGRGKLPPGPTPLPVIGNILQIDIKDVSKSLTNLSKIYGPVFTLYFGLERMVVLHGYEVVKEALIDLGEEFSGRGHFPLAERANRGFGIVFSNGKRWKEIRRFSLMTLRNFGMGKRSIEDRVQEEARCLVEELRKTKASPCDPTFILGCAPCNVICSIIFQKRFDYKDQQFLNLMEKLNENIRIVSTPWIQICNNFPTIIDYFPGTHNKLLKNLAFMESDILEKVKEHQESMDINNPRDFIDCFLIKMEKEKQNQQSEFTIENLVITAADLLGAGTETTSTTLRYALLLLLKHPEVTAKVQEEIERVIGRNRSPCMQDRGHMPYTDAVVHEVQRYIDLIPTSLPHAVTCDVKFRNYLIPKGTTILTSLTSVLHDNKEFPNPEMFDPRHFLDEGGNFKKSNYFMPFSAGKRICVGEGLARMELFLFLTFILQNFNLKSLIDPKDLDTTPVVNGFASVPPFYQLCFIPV
In short: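 Human CYP2C19 (5nM) with Luciferin-H EGE at 10uM (its KM) in 50mM KPO4 was preincubated with compound for 10 min at 37C. NADPH regeneration started a 60 min 37C reaction. Luciferin was read by luminescence, normalized to 57uM ketoconazole.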

[14] = target: Cytochrome P450 3A4 (Homo sapiens) (UniProt P08684); test: qHTS Assay for Activators of Cytochrome P450 3A4 (AID 885; active = well fitted curve in the direction sought with a large enough effect; an effect the other way counts as inactive or inconclusive; note: nearly all actives have a fitted effect of over 65% in size); conditions: recombinant CYP3A4, Luciferin-PPXE luminescence, 60 min; series mostly up to 11.4 µM
In short: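 Human CYP3A4 dealkylates Luciferin-PPXE to luciferin, which luciferase detection converts to light. Substrate was at its KM (25uM), buffer 200mM KPO4, reaction 60 min at RT.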

O=c1c(-c2ccccc2)nc2cnc(Oc3ccccc3)nc2n1C1CC1
inactive: Potency [1] > 11.4 µM | activity change, negative = inhibition [2] -26.4% | activity change, negative = inhibition [3] 2.32% | activity, negative = inhibition [4] -5.21% | Potency [5] > 9.22 µM | Potency [6] > 46 µM | Potency [7] | Potency [8]

O=S(=O)(O)c1ccc2c(N=Nc3c(O)ccc4ccccc34)cccc2c1
inactive: Potency [1] > 11.4 µM | activity change, negative = inhibition [2] -13.3% | activity change, negative = inhibition [3] -11.8% | activity, negative = inhibition [4] -5.48% | Potency [5] > 46 µM | Potency [6] > 9.22 µM | Potency [7]

O=S(=O)(O)c1cc(O)c2c(O)c(N=Nc3cccc4ccccc34)c(S(=O)(=O)O)cc2c1
inactive: Potency [1] > 11.4 µM | activity change, negative = inhibition [2] -2.93% | activity change, negative = inhibition [3] -6.39% | activity, negative = inhibition [4] 4.42% | Potency [5] > 46 µM | Potency [6] > 9.22 µM | Potency [7] | activation [9] -26.6%

O=C1c2ccccc2C(=O)c2c(Nc3cc4c5c(ccc6c7ccc8c9c(cc(Nc%10cccc%11c%10C(=O)c%10ccccc%10C%11=O)c(c3c56)c97)-c3ccccc3C8=O)C(=O)c3ccccc3-4)cccc21
inactive: Potency [1] > 11.4 µM | activity change, negative = inhibition [2] 11.6% | activity change, negative = inhibition [3] 22.7% | activity, negative = inhibition [4] 11.5% | Potency [5] > 46 µM | Potency [6] > 9.22 µM | Potency [7]

OCCCNCc1ccncc1
inactive: Potency [1] > 11.4 µM | activity change, negative = inhibition [2] -2.93% | activity change, negative = inhibition [3] 5.43% | activity, negative = inhibition [4] -6.9% | Potency [5] > 46 µM | Potency [10] | Potency [7] | activation [9] 1.84%

O=S(=O)(O)c1cc(S(=O)(=O)O)c2c(N=Nc3cccc4ccccc34)c(O)ccc2c1
inactive: Potency [1] > 11.4 µM | activity change, negative = inhibition [2] 4.87% | activity change, negative = inhibition [3] 21.1% | activity, negative = inhibition [4] 5.07% | Potency [5] > 46 µM | Potency [6] > 9.22 µM | Potency [7] | Potency [11] | activity change, negative = inhibition [8] -5.78% [at 11.4 µM] | Potency [12] | Potency [13]

O=C(O)CN(CCN(CC(=O)O)CC(=O)O)CC(=O)O.[Mn]
inactive: Potency [1] > 11.4 µM | activity change, negative = inhibition [2] -0.063% | activity change, negative = inhibition [3] 7.91% | activity, negative = inhibition [4] 8.71% | Potency [10] | Potency [7]

O=C(O)CN(CCN(CC(=O)O)CC(=O)O)CC(=O)O.[Cu]
inactive: Potency [1] > 11.4 µM | activity change, negative = inhibition [2] -4.33% | activity change, negative = inhibition [3] 0.389% | activity, negative = inhibition [4] 6.67% | Potency [10] | Potency [7]

COc1ccc(C(=O)N2CCC3(CC2)CN(c2ccccc2)C3)cc1
inactive: Potency [1] > 11.4 µM | activity change, negative = inhibition [2] -16.2% | activity change, negative = inhibition [3] 5.84% | activity, negative = inhibition [4] -21.3% | Potency [6] > 46 µM | Potency [10] | Potency [7]

O=C1C2=C(Nc3cc([N+](=O)[O-])ccc3N2)O[C@@H]1c1ccc([C@H]2OC3=C(Nc4ccc([N+](=O)[O-])cc4N3)C2=O)cc1
inactive: Potency [1] > 11.4 µM | activity change, negative = inhibition [2] -12.2% | activity change, negative = inhibition [3] 4.88% | Potency [5] > 46 µM | Potency [6] > 9.22 µM | Potency [10] | Potency [7] | Potency [14]

CCN(CC)CCN1C(=O)c2cccc3cc(N)cc(c23)C1=O
inactive: Potency [1] > 11.4 µM | activity change, negative = inhibition [2] 25.3% | activity change, negative = inhibition [3] -6.74% | Potency [5] > 46 µM | Potency [6] > 9.22 µM | Potency [10] | Potency [7]

Cc1cc(OCC(=O)O)c(Cl)cc1Cl
inactive: Potency [1] > 11.4 µM | activity change, negative = inhibition [2] 2.52% | activity change, negative = inhibition [3] 2.25% | Potency [5] > 46 µM | Potency [6] > 9.22 µM | Potency [10] | Potency [7]

C[C@@H](SCc1ccccc1)C(=O)O
inactive: Potency [1] > 11.4 µM | activity change, negative = inhibition [2] -4.75% | activity change, negative = inhibition [3] 12.1% | Potency [5] > 46 µM | Potency [6] > 9.22 µM | Potency [10] | Potency [7]

C[C@@]1(CO)[C@H](O)CC[C@]2(C)[C@@H]1CC[C@H]1C[C@H]3C[C@]12CC[C@]3(O)COC(=O)CN
inactive: Potency [1] > 11.4 µM | activity change, negative = inhibition [2] 5.13% | activity change, negative = inhibition [3] 23.5% | Potency [5] > 46 µM | Potency [6] > 9.22 µM | Potency [10] | Potency [7]

O=C(O)/C=C\C=C/c1ccc2c(c1)OCO2
inactive: Potency [1] > 11.4 µM | activity change, negative = inhibition [2] 6.54% | activity change, negative = inhibition [3] 5.9% | Potency [5] > 46 µM | Potency [6] > 9.22 µM | Potency [10] | Potency [7]

CN1CCC[C@@H]1c1cccnc1.O=C(O)c1ccccc1O.O=C([OH2+])c1ccccc1O.O=C([OH2+])c1ccccc1O.[Mn]
inactive: Potency [1] > 11.4 µM | activity change, negative = inhibition [2] 10.8% | activity change, negative = inhibition [3] -9.45% | activity, negative = inhibition [4] 17.5% | Potency [10] | Potency [7]

O=C(O)c1ccncc1.O=C(O)c1ccncc1.[Cl][Pt]([Cl])([Cl])[Cl]
inactive: Potency [1] > 11.4 µM | activity change, negative = inhibition [2] 2.72% | activity change, negative = inhibition [3] -19.9% | Potency [5] > 46 µM | Potency [6] > 9.22 µM | Potency [10] | Potency [7]

O=C(O)[C@H](/C=C\c1ccccc1)c1ccccc1
inactive: Potency [1] > 11.4 µM | activity change, negative = inhibition [2] 0.652% | activity change, negative = inhibition [3] -12% | Potency [5] > 46 µM | Potency [6] > 9.22 µM | Potency [10] | Potency [7]
